# Test results taken from PubChem BioAssay (NCI).
# About 83,000 compounds went through this panel and 20% of them were active in at least one assay; those are over-represented in the sample as a whole.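 A percent growth of 40 corresponds to 60% growth inhibition; 0 means no net growth; -100 means all cells died. Active threshold: below 10.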 Activity calls are given as the source filed them.
# Tested on: HCT-116 colon
# Test: NCI-60 one-dose screen, 48 h (100 = growth as untreated, 0 = no growth, -100 = all killed)
# Conditions: 10 µM unless noted
# Protocol: Growth inhibition of the HCT-116 human tumor cell line is measured as a screen for anti-cancer activity. Cells are grown in 96 well plates and exposed to the test compound for 48 hours. Compounds are tested at a single concentration, which is 10^-5 M for most compounds. The reported endpoint is percent growth (GI% or GIPRCNT), where numbers from 0 - 100% represent growth inhibition, and numbers from -100% - 0 represent cell death. For example, a value of 40 represents 60% growth inhibition. A value of 0 means no net growth occurred over the course of the experiment. A value of -40 indicates 40% of cells at the beginning of the experiment died by the end of the experiment. A value of -100 means all cells are dead at the end of the experiment.
# NCI-60 Human Tumor Cell Lines Screen was performed using the standard one-dose NCI protocol, which is described in more detail at https://dtp.cancer.gov/discovery_development/nci-60/default.htm.
# Compounds with GIPRCNT values below 10 were considered active. Activity score was based on GIPRCNT using the following formula: […]
# Score is 0 for GIPRCNT values of 100 or above, 50 for GIPRCNT values of 0, and 100 for GIPRCNT values of -100.
row,Compound,growth
1,CCOc1ccc(-n2nc(C(=O)Nc3ccccc3)nc2-c2cc(OC)c(OC)c(OC)c2)cc1,21.2% (inactive)
2,CC[C@@H](C(=O)[C@@H](C)[C@@H](O)[C@H](C)[C@@H]1O[C@@H]([C@@H](CC)C(=O)O)CC[C@@H]1C)[C@H]1OC2(C=C[C@@H](O)[C@]3(CC[C@@](C)([C@H]4CC[C@](O)(CC)[C@H](C)O4)O3)O2)[C@H](C)C[C@@H]1C (stereo not given in full),12% (inactive)
3,N#Cc1cnn(-c2nc3c(Cl)cccc3s2)c1N,61.7% (inactive)
4,COc1cc2nc(N3CCCC3)nc(NCc3ccccc3)c2cc1OC,28.2% (inactive)
5,C=C1c2nc3ccccc3n2C=C(c2ccc(Cl)cc2)N1Cc1ccc(OC)cc1,63.5% (inactive)
6,OCCN1CCN(c2nc(Nc3ccc(-c4nc5ccccc5[nH]4)cc3)c3cn[nH]c3n2)CC1,-80.1% (active)
7,O=C1c2cc3c(cc2-c2c1c1cc(F)c(F)cc1c(=O)n2CCCn1ccnc1)OCO3,-12.8% (active)
8,Cc1ccc2c(C(C[N+](=O)[O-])c3ccccc3F)c(-c3ccccc3)[nH]c2c1 (stereo not given),25.9% (inactive)
9,O=C1Nc2c(ccc(Cl)c2Cl)/C1=C\c1ccc(C(F)(F)F)cc1,68.2% (inactive)
10,O=C(CN(C(=O)Cn1c(=O)n2nnnc2c2ccccc21)c1ccccc1C(F)(F)F)Nc1ccc(C(F)(F)F)cc1,95.5% (inactive)
11,COc1cc(-c2ccc3c(c2)NC(=O)/C3=C\c2ccc[nH]2)ccc1O,14.1% (inactive)
12,NC(N)=N/N=C(/c1ccccc1)c1ccc(F)cc1,2.71% (active)
13,Cc1[nH]c(-c2ccc3cc[nH]c3c2)c2c1C(=O)CCCC2,38.9% (inactive)
14,O=C1c2cc3c(cc2-c2c1c1ccc(F)cc1c(=O)n2C[C@H](O)[C@H](O)[C@H](O)CO)OCO3,9.02% (active)
15,COc1cccc(-c2nc3sccn3c2-c2ccnc(NCCCNS(=O)(=O)c3cccc(Cl)c3)c2)c1,34% (inactive)
16,Cc1cc(N2CCCC2)nc(NC2CCCC(Nc3ccnc4cc(Cl)ccc34)C2)n1 (stereo not given),-87.1% (active)
17,C#CC(F)(F)[C@]1(O)CC[C@H]2[C@@H]3CCC4=CC(=O)CCC4=C3[C@@H](c3ccc(C(C)=O)cc3)C[C@@]21C,94.9% (inactive)
18,Cc1ccc(NC(=O)/C=C/c2ccccc2)c(C(N)=O)c1,34.4% (inactive)
19,COc1ccc(C2CC(c3ccc(Cl)cc3)=NN2/C=C2\SC(=S)N(NC(=O)Cc3ccccc3Nc3c(Cl)cccc3Cl)C2=O)cc1 (stereo not given),56.3% (inactive)
20,Cc1[nH]c(-c2cc(N)ccc2Cl)c2c1C(=O)CCCC2,29.4% (inactive)

row,Compound,growth
1,COc1cc(C(=O)Oc2ccccc2OC(=O)c2cc(OC)c(OC)c(OC)c2)cc(OC)c1OC,104% (inactive)
2,COc1ccc(S(=O)(=O)N2CCCCC2)cc1NC(=O)c1[nH]c(C)c2c1CCCCC2=O,17.6% (inactive)
3,COc1ccc(-n2nc(C)c3c(Oc4ccc(NC(=O)Nc5c(Cl)cccc5Cl)cc4)ncnc32)cc1,109% (inactive)
4,O=C(CN1C(=O)/C(=C/c2ccc(Cl)cc2)SC1=S)NCCCN1CCOCC1,102% (inactive)
5,O=C(N=Nc1c(O)[nH]c2ccc(Br)cc12)c1cc(-c2ccccc2)on1,106% (inactive)
6,Nc1ccc(S(=O)(=O)O)c2ccc(N=Nc3ccc(N=Nc4ccc(S(=O)(=O)O)cc4)c4ccccc34)c(O)c12,99.4% (inactive)
7,Cc1oc(-c2ccc(Cl)cc2Cl)cc1C(=O)Nc1nccs1,67.2% (inactive)
8,c1ccc(Cn2cc(-c3nc4ccccc4s3)c3cccnc32)cc1,100% (inactive)
9,O=c1cc(CSc2nnc(-c3ccc(F)cc3)o2)c2ccc3ccccc3c2o1,93.2% (inactive)
10,COc1ccc(O)c(N=Nc2nccs2)c1,65.5% (inactive)
11,COc1ccc(C(=O)COc2cccc(/C=C3\CSc4ccccc4C3=O)c2)cc1,-87.5% (active)
12,COc1ccc(-c2cc(C(=O)N=Nc3c(O)[nH]c4ccc(Br)cc34)no2)cc1,91.6% (inactive)
13,COc1ccc(C2Nc3c(c(C(C)(C)C)nn3-c3ccccc3)C(=O)CS2)cc1 (stereo not given),97.7% (inactive)
14,OCC(O)c1nc2ccc3[nH]ncc3c2c2c1CCCC2 (stereo not given),1.98% (active)
15,O=C(CCN1C(=O)/C(=C/c2ccc(Cl)cc2)SC1=S)NCCCN1CCOCC1,98.7% (inactive)
16,COc1cc2c(cc1O)CC[C@@H]1[C@@H]2CC[C@]2(C)[C@@H](OCCN(C)C)CC[C@@H]12,7.27% (active)
17,Cc1ccc(NC(=O)C2CCC(CN3CCN(C)CC3)CC2)cc1Nc1nccc(-c2cccnc2)n1 (stereo not given),101% (inactive)
18,O=C1/C(=C/c2ccc3c(c2)OCO3)SC(=S)N1CCc1ccc(O)cc1,101% (inactive)
19,O=C(N=Nc1c(O)[nH]c2ccccc12)c1cc(-c2ccccc2)on1,99.7% (inactive)
20,Cc1cc(N2CCN(C)CC2)nc(NC2CCCC(Nc3ccnc4cc(Cl)ccc34)C2)n1 (stereo not given),-69.6% (active)
